Screening data deposited in PubChem BioAssay by National Center for Advancing Translational Sciences (NCATS).
Shown are actives, neighbours in structure and some others; about 3.3% of the full set was active somewhere.
Vaccinia mCherry = vaccinia inhibition (mCherry reporter); Vaccinia virus mCherry reporter infection, fluorescence; Potency, µM (top dose mostly 36.5 µM), for the others: top-dose activity change, negative = inhibition, most hits filed as inhibitors; 310,000 tested, 0.63% active; AID 720579; calls by dose curve; tested in A549 cells; note: nearly all actives have a fitted effect of over 35% in size
Vaccinia Venus = inhibitors of vaccinia virus (Venus reporter); Vaccinia virus Venus reporter expression, fluorescence; Potency, µM (highest dose often 36.5 µM), inactives show top-dose activity change, negative = inhibition, actives largely listed as inhibitors; 330,000 tested, 0.46% active; calls by dose curve; tested in A549 cells; note: nearly all actives have a fitted effect of over 30% in size
HCV inhibitor = HCV inhibition; Potency, µM (top dose mostly 41.8 µM), inactives show at the highest dose activity change, negative = inhibition, most hits filed as inhibitors; AID 651820; 340,000 tested, 3.4% active; Huh7.5.1 HCVcc-Cre infection, luciferase reporter, 44 h; active = well fitted inhibition curve with a large enough effect; inconclusive = small, poorly fitted or top-dose-only effect, or another doubt; inactive = no such curve, though single readings can be large or run the other way
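HCVcc-Cre virus at an moi near 0.5 was added right after compound to cells cultured 4 h from seeding (1,000 cells/well). Luciferase activity was determined 44 h later, 15 min after substrate addition at RT.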
An asterisk follows results filed as active; i = inactive; ? = inconclusive; . = not tested or not shown; ! = a repeat was not active; [ ] = dose if it differs, or a comment. % is set by controls: 0 for no effect and ±100 for the full control effect; potency is the fitted concentration of half-maximal effect.

SMILES	Vaccinia mCherry	Vaccinia Venus	HCV inhibitor
CCC(C)NC(=O)Cn1c(=O)c2cccn2c2ccc(F)cc21 (stereo not drawn)	3.1%	-6.0%	.
COc1ccc(-c2nc(C#N)c(NCc3cccnc3)o2)cc1OC	.	.	-18.9%
COC(=O)c1cc(CNC(=O)c2sccc2-c2ccccc2)ccc1OC	.	.	11.2µM*
c1ccc(CC(Nc2ccccn2)c2ccccc2)cc1 (stereo not drawn)	-11.1%	-12.5%	6.5%
CCCn1c2c(c(O)c(C(=O)NCc3ccccc3)c1=O)CCCC2	-28.0%	-16.6%	5.01µM*
Cc1ccn2c(CC(C)(C)C)c(-c3ccc(F)cc3)nc2c1	?	-10.1%	.
COc1ccccc1N1CCN(C(=O)C2CCN(S(=O)(=O)c3ccc(F)cc3)CC2)CC1	.	.	-1.1%
COc1ccc(Cn2c(SCc3ccc(C)cc3)nc3cc(OC)c(OC)cc3c2=N)cc1Cl	-18.0%	-16.8%	?
CSc1ccccc1NC(=O)Nc1cccc2ccccc12	.	.	-6.2%
Fc1ccc(N2CCN(Cc3ccc4c(c3)CN(Cc3cccn3-c3ncccn3)CCO4)CC2)cc1	-22.0%	-8.9%	.
O=C(NCCCN1CCCC1)c1ccc2c(Cl)c3c(nc2c1)CCCC3	-17.4%	?	11.2µM*
CCOc1ccc(S(=O)(=O)Nc2cc(SCC(=O)O)c(O)c3ccccc23)cc1	.	.	10µM*
COC(=O)C1=C(c2ccc(Cl)c(C(F)(F)F)c2)C[C@@H]2CC[C@H]1N2C(=O)N1CCOCC1	-11.4%	?	?
CCOc1cc(NC(=O)CCl)c(OCC)cc1NC(=O)CCl	-12.3%	1.0%	?
CCOC(=O)C1=CN(Cc2ccco2)S(=O)(=O)N(CC)C1c1ccc(C(F)(F)F)cc1 (stereo not drawn)	-7.9%	-3.1%	?
CCN1CCC(N[C@H]2C[C@@H](C(=O)NC)N(Cc3cccc4ccccc34)C2)CC1	-7.2%	-1.8%	.
O=c1c2ccccc2nc(/C=C/c2cccc([N+](=O)[O-])c2)n1CCO	-10.5%	-18.4%	?
O=C(c1ccc(F)cc1)C1CCN(Cc2ccccc2F)CC1	-15.4%	-7.1%	.
C[C@H](NC(=O)[C@@H]1Cc2ccccc2CN1)C(=O)NCC1CCCO1 (stereo partly drawn)	-4.5%[7.34 µM]	13.5%[7.34 µM]	9.6%
O=S(=O)(c1ccccc1)N1CCN(C2CCN(Cc3ccccc3)CC2)CC1	.	-26.3%	?
COc1cccc(Nc2nc(N)nc(CCl)n2)c1	10µM*	?	?
O=C(c1ccccc1)c1coc2c1C(=O)c1ccccc1C2=O	-9.8%	-6.2%	-0.2%
CCCCCn1c(=O)c(C(=O)NCc2ccccc2Cl)c(O)c2ccccc21	.	.	6.3%
CCOC(=O)C1(C)CCCN(C(=O)c2ccc3ccccc3c2)C1 (stereo not drawn)	18.9%	5.3%	.
O=C(CCN1C(=O)C2CC=CCC2C1=O)Nc1cc(C(F)(F)F)ccc1N1CCCC1 (stereo not drawn)	-13.5%	-7.6%	-13.5%
SMILES	Vaccinia mCherry	Vaccinia Venus	HCV inhibitor
COc1ccc(-n2c(=O)c3c4c(sc3n(CC(=O)NC3CCCC3)c2=O)CCCC4)c(OC)c1	.	.	2.2%
Cc1ccc(-c2onc(C)c2C)cc1S(=O)(=O)N1CCc2ccccc21	-3.1%	?	.
Cc1c(C(=O)N(CCO)C(C)C)cnn1-c1ncc2c(n1)-c1ccccc1CCC2	-0.6%	-7.6%	.
Cc1ccc(S(=O)(=O)Nc2ccccc2C(=O)Nc2nc(-c3ccc(F)cc3)cs2)cc1	?	?	6.31µM*
CSc1ccc(C(=O)c2[nH]c(=O)[nH]c2C)cc1	-9.8%	-7.4%	6.31µM*!
COc1ccc(Cl)cc1NC(=O)CN(C)C(=O)c1ccc(C)s1	-13.0%	-5.2%	?
CCC(=O)N1CCN(c2ccccc2NC(=O)COc2cc(C)ccc2C(C)C)CC1	-4.4%	-24.5%	10µM*
CC(=O)N(C)c1ccc(/C=C2\C=Cc3ccccc32)cc1	14.9%	-16.0%	.
CNC(=O)c1ccsc1NC(=O)c1sc2ccccc2c1Cl	7.6%	-3.6%	11.2µM*
CC(C)(C)C1CCC(OCC(O)CN2CCN(c3ccccn3)CC2)CC1 (stereo not drawn)	-20.4%	-23.3%	-22.4%
Cc1nn(-c2ccccc2)c2sc(C(=O)O)cc12	i	-10.4%	11.9%
Cc1ccn2c(Nc3ccc4c(c3)OCO4)c(-c3ccccn3)nc2c1	-11.0%	12.2%	?
Cc1nc2c(cc1N)nc(C)n2Cc1ccccc1	-10.2%	-8.3%	14.7%
CCCCNC(=O)[C@@H]1CC=C[C@@H]2CCN(C3CCCCC3)C(=O)[C@@H]21	i	-1.7%	.
CCN(CC)S(=O)(=O)c1cc(OC)ccc1N=Nc1ccc(O)c2ncccc12	?	?	5.01µM*
Cc1ccc(NC(=O)COC(=O)c2ccc3c(c2)NC(=O)C2CCCN32)cc1 (stereo not drawn)	.	.	10µM*
CCOC(=O)c1c(NC(=O)CSc2c[nH]c3ccccc23)sc2c1CCC2	?	-27.3%	?
COc1ccc(CCNC(=O)c2nn(C)c3c2CS(=O)(=O)c2ccccc2-3)c(OC)c1	12.5%[7.34 µM]	0.0%[7.34 µM]	11.2µM*
Cn1nc(-c2ccc(Cl)cc2)c2cc(C(=O)NCCCN3CCCC3)sc21	-27.6%	?	12.6µM*
Oc1ccccc1CNc1ccc(Br)cn1	.	14.1µM*	?
O=C(Nc1ccc2nc(-c3cccs3)c(-c3cccs3)nc2c1)N1CCCC1	-4.6%	-13.7%	.
COc1cc(C(=O)N/C(=C/c2ccc(F)cc2)C(=O)NC(C(=O)O)c2ccccc2)cc(OC)c1OC (stereo not drawn)	.	.	7.7%
Cc1onc(-c2ccccc2)c1C(=O)Nc1nncs1	-20.8%	-12.4%	27.3%
COc1ccc(CCN2CCC(Nc3nc4ccccc4n3Cc3ccc(F)cc3)CC2)cc1	11.2µM*	10µM*	15.8µM*
COc1ccc(CN2CCNC(=O)C2CC(=O)N(C)Cc2ccon2)c(F)c1 (stereo not drawn)	i	-8.0%	-3.9%
SMILES	Vaccinia mCherry	Vaccinia Venus	HCV inhibitor
COCCNC(=O)/C(C#N)=C/c1ccc(O)cc1	.	.	4.6%
O=C(Nc1cc(-c2nc3cc(Cl)ccc3o2)ccc1Cl)c1cc2ccccc2o1	-2.8%	-12.1%	.
CC(=O)c1ccc(C(=O)Nc2ccc(N3CCOCC3)cc2)cc1	.	-5.8%	-8.8%
Nc1cccc(C#Cc2ccc3c(c2)C(=O)/C(=C/c2ccsc2)O3)c1	?	-6.8%	2.51µM*
CCn1cc([N+](=O)[O-])c(C(=O)N2N=C3/C(=C/c4cccs4)CCCC3C2c2cccs2)n1 (stereo not drawn)	.	.	10µM*
O=C(Nc1cc2c3c(c1)CC(=O)N3CCC2)c1ccccc1Br	-5.6%	-25.7%	10µM*
Cc1c([N+](=O)[O-])cnc2ccccc12	i	-16.5%	.
CCC(=O)Nc1cc(C(C)(C)C)ccc1C(C)=O	-13.6%	-6.3%	10µM*
O=C(NCCN1CCOCC1)c1cnn(-c2nccc(-c3ccccc3C(F)(F)F)n2)c1C1CC1	-8.1%	-8.2%	.
